A short description of assay [1]: NCI Yeast Anticancer Drug Screen. Data for the rad50 strain (AID 155).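 Note: 0% = growth of vehicle-only cultures of the same strain.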 To be noted: S. cerevisiae rad50 strain growth inhibition, stronger effect = higher value. The procedure, abridged: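 Inhibition values express reduced yeast growth in compound-treated cultures relative to vehicle-treated controls.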
Assay [2] is described as follows: NCI Yeast Anticancer Drug Screen. Data for the mec2-1 strain (AID 157). The note with it: S. cerevisiae mec2-1 strain, stronger effect = higher value. The procedure, abridged:
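Readout is yeast growth inhibition, normalised to vehicle-treated controls, in the mec2-1 strain exposed to compound.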

Assay [3] can be described thus: NCI Yeast Anticancer Drug Screen. Data for the sgs1 mgt1 strain (AID 161).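 Note: 0% = growth of cultures given vehicle only.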 To be noted: S. cerevisiae sgs1 mgt1 strain, stronger effect = higher value. The procedure, abridged:
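Growth of a repair-deficient yeast mutant was monitored after compound treatment and expressed as inhibition relative to vehicle-treated cultures.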

A short description of assay [4]: NCI Yeast Anticancer Drug Screen. Data for the cln2 rad14 strain (AID 165).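 Note: 0% = growth equal to vehicle treated cultures.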 To be noted: S. cerevisiae cln2 rad14 strain, stronger effect = higher value. The procedure, abridged:
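Relative to vehicle controls, growth inhibition of compound-treated cln2 rad14 yeast was recorded.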

Assay [5] is described as follows: NCI Yeast Anticancer Drug Screen. Data for the bub3 strain (AID 167). To be noted: S. cerevisiae bub3 mutant strain, stronger effect = higher value. The procedure, abridged:
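Steps: expose the mutant yeast strain to compound; grow alongside vehicle-treated cultures; measure growth; express inhibition against the vehicle cultures.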

Assay [6] can be described thus: NCI Yeast Anticancer Drug Screen. Data for the mlh1 rad18 strain (AID 175). To be noted: S. cerevisiae mlh1 rad18 strain growth inhibition, stronger effect = higher value. The method, boiled down: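 Test agents were incubated with a yeast strain of defined genotype (DNA damage repair defect). Inhibition of growth was derived by comparison with vehicle-exposed cultures.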
Setting [7] is: at 5.0 µM (retest, dose inferred, filed as 0.5).
Where [8] appears, read: at 50.0 µM (retest, dose inferred, filed as 5.0).

About 79,000 compounds went through this panel and 15% of them were active in at least one assay; those are over-represented in the sample as a whole. A number with no mark means an inactive call. Calls of active or inactive are those of the source. Cut-off read from the data, not from the text of the source: active = growth inhibition above about 70%; inactive = the rest.

As for `CC/C(=N\OC(=O)Nc1ccccc1)c1ccc(OC(=O)Nc2ccccc2)cc1`, the growth inhibition in assay [1] (setting [7]) is 4%; in assay [1] (setting [8]), 22%; in assay [1] (at 50.0 µM), 60.5%; in assay [2] (setting [7]) it was -7%; in assay [2] (setting [8]), 58%; in assay [2] (at 50.0 µM), 55%. For the same compound, the growth inhibition is 2% in assay [3] (setting [7]); 46% in assay [3] (setting [8]); 76.8% (active) in assay [3] (at 50.0 µM); -4% in assay [4] (setting [7]); 7% in assay [4] (setting [8]); 49.6% in assay [4] (at 50.0 µM). For the same compound, the growth inhibition in assay [5] (setting [7]) was 1%; in assay [5] (setting [8]) it was 48%; in assay [5] (at 50.0 µM), 33.1%; in assay [6] (setting [7]), 2%; in assay [6] (setting [8]) it was 24%; in assay [6] (at 50.0 µM), 76.1% (active).
For the compound `CC(C)(C)[Si](C)(C)O/N=C\c1cccc(O[Si](C)(C)C(C)(C)C)c1`, the growth inhibition in assay [1] (setting [7]) is -3%; in assay [1] (setting [8]), 97% (active); in assay [1] (at 50.0 µM), 48%; in assay [2] (setting [7]), -6%; in assay [2] (setting [8]), 95% (active); in assay [2] (at 50.0 µM), 12.3%. Further, the growth inhibition was 0% in assay [3] (setting [7]); 99% (active) in assay [3] (setting [8]); 78.5% (active) in assay [3] (at 50.0 µM); -13% in assay [4] (setting [7]); 97% (active) in assay [4] (setting [8]); 54.8% in assay [4] (at 50.0 µM). Further, the growth inhibition in assay [5] (setting [7]) was 3%; in assay [5] (setting [8]) it was 94% (active); in assay [5] (at 50.0 µM), 36%; in assay [6] (setting [7]) it was -3%; in assay [6] (setting [8]), 98% (active); in assay [6] (at 50.0 µM), 76.8% (active).
As for `O=C(O)CCc1ccc2ccccc2c1`, the growth inhibition in assay [1] (setting [7]) is -2%; in assay [1] (setting [8]), 48%; in assay [1] (at 50.0 µM), 62.8%; in assay [2] (setting [7]) it was 0%; in assay [2] (setting [8]) it was 38%; in assay [2] (at 50.0 µM), 51.4%. Further, the growth inhibition is 1% in assay [3] (setting [7]); 37% in assay [3] (setting [8]); 37.7% in assay [3] (at 50.0 µM); -4% in assay [4] (setting [7]); 32% in assay [4] (setting [8]); 83.2% (active) in assay [4] (at 50.0 µM). Further, the growth inhibition was -6% in assay [5] (setting [7]); 18% in assay [5] (setting [8]); 53.7% in assay [5] (at 50.0 µM); -4% in assay [6] (setting [7]); 41% in assay [6] (setting [8]); 88.2% (active) in assay [6] (at 50.0 µM).
Turning to `CN1CC[N+](C)(Cc2ccc(C[N+]3(C)CC[N+](C)(Cc4ccc(CCl)cc4)CC3)cc2)CC1` (stereo not given), the growth inhibition in assay [1] (setting [7]) is 2%; in assay [1] (setting [8]), 97% (active); in assay [1] (at 50.0 µM), 99.2% (active); in assay [2] (setting [7]) it was 4%; in assay [2] (setting [8]), 95% (active); in assay [2] (at 50.0 µM) it was 99.4% (active). The growth inhibition in assay [3] (setting [7]) was 2%; in assay [3] (setting [8]) it was 83% (active); in assay [3] (at 50.0 µM), 99.4% (active); in assay [4] (setting [7]), -3%; in assay [4] (setting [8]), 95% (active); in assay [4] (at 50.0 µM) it was 98.1% (active). The growth inhibition in assay [5] (setting [7]) was 1%; in assay [5] (setting [8]) it was 98% (active); in assay [5] (at 50.0 µM), 99.5% (active); in assay [6] (setting [7]), 2%; in assay [6] (setting [8]), 98% (active); in assay [6] (at 50.0 µM), 99.3% (active).
For the compound `O=[N+]([O-])/C=C/c1cc2ccccc2[nH]1`, the growth inhibition in assay [1] (setting [7]) was 6%; in assay [1] (setting [8]), 99% (active); in assay [1] (at 50.0 µM), 99.5% (active); in assay [2] (setting [7]), -6%; in assay [2] (setting [8]) it was 100% (active); in assay [2] (at 50.0 µM) it was 99.5% (active). The growth inhibition is 9% in assay [3] (setting [7]); 99% (active) in assay [3] (setting [8]); 99.4% (active) in assay [3] (at 50.0 µM); 11% in assay [4] (setting [7]); 99% (active) in assay [4] (setting [8]); 96.5% (active) in assay [4] (at 50.0 µM). The growth inhibition was -8% in assay [5] (setting [7]); 100% (active) in assay [5] (setting [8]); 99.5% (active) in assay [5] (at 50.0 µM); 16% in assay [6] (setting [7]); 99% (active) in assay [6] (setting [8]); 99.2% (active) in assay [6] (at 50.0 µM).
As for `CCC1C(c2cccc(OC)c2O)c2cc3c(cc2OC1N1CCCC1)OCO3` (stereo not given), the growth inhibition in assay [1] (setting [7]) is 21%; in assay [1] (setting [8]), 43%; in assay [1] (at 50.0 µM), -66.2%; in assay [2] (setting [7]), 22%; in assay [2] (setting [8]) it was 19%; in assay [2] (at 50.0 µM), -19.7%. For the same compound, the growth inhibition in assay [3] (setting [7]) is 26%; in assay [3] (setting [8]) it was 25%; in assay [3] (at 50.0 µM), -52.7%; in assay [4] (setting [7]) it was 31%; in assay [4] (setting [8]), 45%; in assay [4] (at 50.0 µM), -28.6%. In addition, the growth inhibition in assay [5] (setting [7]) was 17%; in assay [5] (setting [8]) it was 26%; in assay [5] (at 50.0 µM) it was -5.3%; in assay [6] (setting [7]) it was 22%; in assay [6] (setting [8]), 63%; in assay [6] (at 50.0 µM) it was -29.7%.
For the compound `Cc1ccc(/C=C2\CCC/C(=C\c3ccc(O)c(CN4CCCCC4)c3)C2=O)cc1`, the growth inhibition is 16% in assay [1] (setting [7]); 22% in assay [1] (setting [8]); 6.8% in assay [1] (at 50.0 µM); 4% in assay [2] (setting [7]); 15% in assay [2] (setting [8]); -15.2% in assay [2] (at 50.0 µM). Further, the growth inhibition in assay [3] (setting [7]) was 0%; in assay [3] (setting [8]), 25%; in assay [3] (at 50.0 µM) it was 70.9% (active); in assay [4] (setting [7]), 7%; in assay [4] (setting [8]), 27%; in assay [4] (at 50.0 µM) it was 42.1%. The growth inhibition in assay [5] (setting [7]) was -34%; in assay [5] (setting [8]) it was 28%; in assay [5] (at 50.0 µM) it was 66.5%; in assay [6] (setting [7]), 9%; in assay [6] (setting [8]) it was 18%; in assay [6] (at 50.0 µM) it was 84% (active).
For the compound `Cc1cc(Br)c(P(=O)(O)O)cc1[N+](=O)[O-]`, the growth inhibition in assay [1] (setting [7]) is -3%; in assay [1] (setting [8]), -10%; in assay [1] (at 50.0 µM) it was 74.1% (active); in assay [2] (setting [7]), -7%; in assay [2] (setting [8]) it was -3%; in assay [2] (at 50.0 µM) it was 42.7%. Also, the growth inhibition in assay [3] (setting [7]) was -3%; in assay [3] (setting [8]), -14%; in assay [3] (at 50.0 µM), 72% (active); in assay [4] (setting [7]), 0%; in assay [4] (setting [8]), -5%; in assay [4] (at 50.0 µM) it was -2.55%. The growth inhibition in assay [5] (setting [7]) is 3%; in assay [5] (setting [8]), 6%; in assay [5] (at 50.0 µM), 4.4%; in assay [6] (setting [7]) it was 3%; in assay [6] (setting [8]) it was -4%; in assay [6] (at 50.0 µM), 64%.
As for `CN(C)CCCNc1c2ccccc2nc2ccc(F)cc12`, the growth inhibition in assay [1] (setting [7]) was 0%; in assay [1] (setting [8]) it was 24%; in assay [1] (at 50.0 µM), 27.2%; in assay [2] (setting [7]), -8%; in assay [2] (setting [8]) it was 26%; in assay [2] (at 50.0 µM), 24.4%. Also, the growth inhibition was 6% in assay [3] (setting [7]); 24% in assay [3] (setting [8]); 15.2% in assay [3] (at 50.0 µM); 8% in assay [4] (setting [7]); 21% in assay [4] (setting [8]); 81.8% (active) in assay [4] (at 50.0 µM). Also, the growth inhibition in assay [5] (setting [7]) is 0%; in assay [5] (setting [8]), 6%; in assay [5] (at 50.0 µM) it was 42.5%; in assay [6] (setting [7]), 14%; in assay [6] (setting [8]), 27%; in assay [6] (at 50.0 µM), 36.8%.
As to `CCCCCC[C@@H](O)C/C=C\CCCCCCCC(=O)OCCCC`, the growth inhibition in assay [1] (setting [7]) was -2%; in assay [1] (setting [8]), -7%; in assay [1] (at 50.0 µM) it was 23.6%; in assay [2] (setting [7]) it was -4%; in assay [2] (setting [8]), -7%; in assay [2] (at 50.0 µM) it was 26.1%. The growth inhibition in assay [3] (setting [7]) is -1%; in assay [3] (setting [8]), -5%; in assay [3] (at 50.0 µM), 23.6%; in assay [4] (setting [7]) it was -3%; in assay [4] (setting [8]), -8%; in assay [4] (at 50.0 µM), 75.8% (active). The growth inhibition is -6% in assay [5] (setting [7]); -7% in assay [5] (setting [8]); 24.6% in assay [5] (at 50.0 µM); 0% in assay [6] (setting [7]); 1% in assay [6] (setting [8]); 23.9% in assay [6] (at 50.0 µM).

The record behind these values is PubChem BioAssay (NCI).
